Bioassay records deposited in PubChem BioAssay by National Center for Advancing Translational Sciences (NCATS).
TDP1 cell CPT: DT40-hTDP1 cell growth loss with CPT | chicken DT40 Tdp1-/-;hTDP1 cells + 20 nM CPT, ATP luminescence, 48 h | Potency, µM (top dose mostly 46.2 µM), for the others: top-dose activity change, negative = growth inhibition, hits mostly inhibitors | 12% of 420,000 active | AID 686979; also: potency is read from the fitted curve at half-maximal effect; % is scaled to controls: 0 for no effect and ±100 for the full control effect; nearly all actives have a fitted effect of over 55% in size
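Chicken DT40 Tdp1-/- cells stably complemented with human TDP1 were seeded at 400 cells/well in medium containing 20 nM camptothecin, exposed to pin-transferred compounds, and grown at 37 °C for at least 48 hr. Viability was read as ATP luminescence.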
IL1B secr inh: blocks inflammasome-driven IL-1 beta release | 4.7% of 360,000 active | activity change, % at 57.5 µM | THP-1 LPS/ATP IL-1B secretion, AlphaLISA, 16 h; hits give low values; in the data active = activity change below about -50%; inconclusive = mostly about -30% to -49%; also: % is scaled to controls: 0 for no effect and ±100 for the full control effect
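THP-1 cells pretreated 1 hr with compounds (up to 57.5 uM final), then stimulated with LPS (250 ng/mL final) plus ATP (1.25 mM final); secreted IL-1B measured by AlphaLISA after 16 hr, decreased signal indicating inhibition.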
TDP1 cell noCPT: qHTS for Inhibitors of human tyrosyl-DNA phosphodiesterase 1 (TDP1): qHTS in cells in absence of CPT; DT40 Tdp1-/- hTDP1 cells, no CPT, ATP luminescence, 48 h; Potency, µM (top dose mostly 46.2 µM), inactives show at the top dose activity change, negative = growth inhibition, actives largely listed as inhibitors; 15% of 420,000 active; also: potency is read from the fitted curve at half-maximal effect; % is scaled to controls: 0 for no effect and ±100 for the full control effect; nearly all actives have a fitted effect of over 55% in size
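Chicken DT40 Tdp1-/- cells stably complemented with human TDP1 were seeded at 400 cells/well with DMSO in place of 20 nM camptothecin. After compound pinning, cells grew at least 48 hr at 37 °C; viability read by CellTiter-Glo luminescence.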
ClpP mod: qHTS Assay for Activators of ClpP; ATP-dependent Clp protease proteolytic subunit (Bacillus subtilis (strain 168)), P80244; purified B. subtilis ClpP, FRET peptide cleavage, 20 min; Potency, µM (highest dose often 57.5 µM), without a hit: at the top dose activity change, negative = active; 1.9% of 340,000 active; AID 651965, 2013; active = well fitted falling curve with a large enough effect; inconclusive = small, poorly fitted or top-dose-only effect; inactive = no such curve, though single readings can be large or run the other way; also: potency is read from the fitted curve at half-maximal effect; the source files actives as falling curves though it sought activators and does not explain the sign; nearly all actives have a fitted effect of over 65% in size
Target sequence (P80244 whole entry, looked up): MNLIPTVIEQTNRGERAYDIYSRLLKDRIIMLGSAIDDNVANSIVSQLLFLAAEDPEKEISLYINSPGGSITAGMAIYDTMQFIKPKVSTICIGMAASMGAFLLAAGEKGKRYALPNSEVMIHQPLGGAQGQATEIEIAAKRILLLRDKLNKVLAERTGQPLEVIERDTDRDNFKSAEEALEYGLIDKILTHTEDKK
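FRET quenching reversal measured ClpP activation: 10 microg/mL B. subtilis ClpP at pH 8 with the FRET-FV decapeptide, read at 430 nm after 320 nm excitation. The 20-min minus 0-min signal was scaled between DMSO/no-enzyme wells and ADEP (5.8 microM final).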
D3 ag: D3 dopamine receptor (human) agonism; D3R DiscoveRx beta-arrestin cells, luminescence, 90 min; 0.58% of 410,000 active; P35462; AID 652048; max activation, %; in the data active = max activation above about 30%; also: 0% is about no effect
Target sequence (P35462 whole entry, looked up): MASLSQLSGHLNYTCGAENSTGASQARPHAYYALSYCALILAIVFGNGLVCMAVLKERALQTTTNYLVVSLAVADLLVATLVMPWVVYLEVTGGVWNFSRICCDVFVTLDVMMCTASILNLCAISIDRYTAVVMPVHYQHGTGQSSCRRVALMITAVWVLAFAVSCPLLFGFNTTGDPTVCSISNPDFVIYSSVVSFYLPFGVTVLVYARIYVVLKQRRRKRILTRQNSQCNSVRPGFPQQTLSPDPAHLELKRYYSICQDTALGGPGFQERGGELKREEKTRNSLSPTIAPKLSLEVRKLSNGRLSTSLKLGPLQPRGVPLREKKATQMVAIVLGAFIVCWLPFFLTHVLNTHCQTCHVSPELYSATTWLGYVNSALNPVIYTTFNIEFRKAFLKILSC
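Agonist mode: compounds and dopamine controls were applied to plated cells for 90 min at 37 degrees C after an overnight attachment at 1500 cells/well. Luminescent read-out followed 30 - 60 minutes at room temperature with DiscoveRx detection reagent.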
D3 antag: antagonists of human D3 dopamine receptor. P35462. D3R cells, DiscoveRx beta-arrestin luminescence, antagonist mode; hits give low values. max response, negative = inhibition, %. 2.5% of 360,000 active; in the data active = max response below about -50%; inconclusive = no clear call, values can overlap the other calls; also: % is scaled to controls: 0 for no effect and ±100 for the full control effect
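Cells expressing the human receptor were seeded at 1500 cells/well, incubated overnight at 37 degrees C in 5% CO2, then exposed to library compounds with dopamine controls for 90 minutes at 37 degrees C before luminescent detection.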
Starred values were filed as active, the others as inactive; ? = inconclusive; . = not tested or not shown; ! = not active in a repeat. Most compounds without a hit are left out; they make up all but 21% or so of the library. Unless noted, calls follow the shape of the dose curve; as a rule, active = well fitted inhibition curve with a large enough effect; inconclusive = small, poorly fitted or top-dose-only effect; inactive = flat fitted curve, though single readings scatter.

SMILES | TDP1 cell CPT | IL1B secr inh | TDP1 cell noCPT | ClpP mod | D3 ag | D3 antag
Cc1ccccc1Cn1c2ccccc2c2cnn(CC(=O)NCCCN3CCN(C)CC3)c(=O)c21 | ? | ? | ? | ? | -7.6 | -6.9
Oc1ccc(/C(Cc2ccc3ccccc3n2)=N\Nc2ccccc2)c(O)c1 | ? | -97.9* | 23.1µM* | -2.0% | 2.7 | ?
Cc1ccc2[nH]c(=O)c(CN(CCCN(C)C)C(=O)Nc3ccc(F)cc3)cc2c1 | ? | 0.0 | 13µM* | . | -0.7 | 18.5
CCN(CCCNC(=O)Cn1ncc2c3ccccc3n(C)c2c1=O)c1cccc(C)c1 | ? | . | ? | -7.8% | 2.4 | .
COc1ccc(Oc2ncc3nc(C)c(=O)n(CCC#N)c3n2)cc1 | 7.6% | . | -29.7% | . | . | .
Clc1ccc(-c2csc(-c3nc(-c4ccc(Br)s4)cs3)n2)cc1 | 4.4% | . | -6.9% | 2.2% | 6.5 | .
N#Cc1ccc(NC(=O)Cn2cnc([N+](=O)[O-])c2)cc1 | -27.2% | 34.0 | 9.6% | . | 0.4 | 4.5
O=C1OC(CN(Cc2ccccc2)Cc2ccccc2)CN1N=Cc1ccc([N+](=O)[O-])o1 (configuration not stated) | 16.4µM* | -0.6 | 9.2µM* | . | -15.0 | -21.9
O=C(Nc1ccccc1)Nc1n[nH]c2nnc(-c3ccccc3)c(-c3ccccc3)c12 | ? | -11.0 | 16.4µM* | 1.9% | -8.6 | -11.1
COc1ccc(CCNC(=O)c2ccc(CS(=O)Cc3ccc(C)cc3)o2)cc1OC (configuration not stated) | ? | 3.7 | -19.0% | -1.2% | 0.5 | 15.3
COc1ccc2oc(C(=O)N3CCN(S(=O)(=O)c4cccc([N+](=O)[O-])c4)CC3)c(C)c2c1 | 16.4µM* | -3.3 | 14.6µM* | 0.3% | 6.1 | 27.9
O=C(Nc1cccc(-c2csc(Nc3ccc(Cl)cc3)n2)c1)c1cc([N+](=O)[O-])cc(C(F)(F)F)c1 | 18.4µM* | -26.9 | 18.4µM* | -0.2% | 18.2 | -23.5
CCN(C[C@H]1N[C@@](C)(C(=O)OC)[C@H]2C(=O)N(Cc3ccccc3)C(=O)[C@@H]12)C(=O)c1ccc(C(C)(C)C)cc1 | ? | -10.0 | 16.4µM* | 1.0% | 7.8 | 42.9
O=C(CSc1nc2ccsc2c(=O)n1NC(=O)c1ccccc1)Nc1nccs1 | -10.4% | -6.4 | -4.3% | 1.4% | 1.8 | -59.5*
Cn1c(C(=O)O)c(C=O)c2ccccc21 | -7.6% | -70.4* | 15.7% | -1.0% | -4.6 | -5.5
CCn1cc(C(=O)OCC(=O)Nc2c(C)cccc2C)c(=O)c2ccc(C)nc21 | 16.4µM* | 0.0 | 23.1µM* | . | -17.5 | ?
Cc1noc(C)c1C(=O)N1CCC2(CCCN(C(=O)Nc3cccc(C#N)c3)C2)CC1 | -2.6% | . | -17.9% | . | . | .
CCOC(=O)C1CCCN(CC(=O)Nc2nc(-c3ccccc3)cs2)C1 (configuration not stated) | ? | 14.1 | ? | 1.0% | -6.8 | -9.4
COc1ccc(NC(=O)CCS(=O)(=O)c2ccc(Cl)cc2)cc1 | -1.7% | 36.1 | 8.6% | 1.1% | 0.6 | 0.8
COC(=O)[C@]1(Cc2ccccc2)N[C@H](CN(C)C(=O)c2ccc(C(C)(C)C)cc2)[C@@H]2C(=O)N(Cc3ccccc3)C(=O)[C@@H]21 | 14.6µM* | -6.4 | 20.6µM* | 1.9% | -22.5 | -7.1
CCCCNC(=S)Nc1ccc(Cl)cc1 | ? | -9.0 | 23.1µM* | 1.5% | -6.6 | 16.8
CC1(C)Cc2c(sc3ncnc(NN)c23)CO1 | ? | 70.4 | ? | -0.6% | 3.2 | -2.1
Cc1ccsc1CN1CCc2nc(Nc3ccccc3)ncc2C1 | ? | . | ? | -3.3% | 0.6 | .
CCCC(=NC(C)CC)C1=C(O)CC(c2ccccc2)CC1=O (configuration not stated) | ? | -66.8* | ? | . | -7.1 | -0.1
COc1ccc(S(=O)(=O)NCc2ccc(C(=O)NCc3ccccc3)cc2)cc1 | -18.3% | . | -8.8% | 1.3% | -7.4 | .
SMILES | TDP1 cell CPT | IL1B secr inh | TDP1 cell noCPT | ClpP mod | D3 ag | D3 antag
Cc1cc(Oc2ccccc2)nc(-c2ccccc2O)n1 | -11.7% | 7.6 | -19.5% | 0.3% | -0.1 | -20.3
Cc1ccc(OC(=O)CSc2nnc(CNC(=O)c3ccccc3)o2)cc1 | -5.5% | . | -9.2% | -1.0% | 0.8 | .
CC(C)(C)n1nc2c(c1NC(=O)c1ccc(Cl)c([N+](=O)[O-])c1)CS(=O)(=O)C2 | -26.1% | -97.5* | 0.7% | -1.2% | 10.1 | -29.6
COc1nccnc1NS(=O)(=O)c1ccc(NC(=S)NC(=O)c2cccc(F)c2)cc1 | 5.4% | 35.4 | -35.5% | -4.6% | -3.2 | -61.6*
COc1ccc(N2CCN(Cc3nc4c(c(=O)n(C)c(=O)n4C)n3CC(C)=O)CC2)cc1 | 13µM* | 18.6 | 23.1µM* | 0.2% | 8.5 | 19.1
CCOC(=O)c1ccc(S(=O)(=O)N2CCN(CC(O)COc3cccc(C(C)=O)c3)CC2)cc1 (configuration not stated) | -10.0% | -77.6* | -5.5% | -1.1% | -0.2 | 0.6
COc1ccc(OC)c(C(=O)c2ccccc2)c1 | -11.7% | 0.0 | -12.9% | 0.0% | -9.8 | -5.8
O=C(Cn1cnc2ccccc2c1=O)c1ccc2ccccc2c1 | ? | -3.4 | ? | 31.6µM* | -8.2 | 0.0
CC(NC(=O)c1ccco1)C(=O)NC(C)c1cc(F)c(Cl)cc1Cl (configuration not stated) | 0.7% | 10.3 | 13.0% | 1.6% | -13.4 | 11.5
OB(O)O | 2.8% | . | -19.1% | . | 7.3 | .
CCOc1ccccc1NC(=O)Nc1cc(C(=O)NCc2ccc(C)cc2)ccc1N1CCCC1 | 8.2µM* | . | 8.2µM* | -3.9% | -4.8 | .
COc1ccc(C(=O)Nc2ccccc2C(=O)NCc2cccnc2)cc1OC | 3.1% | -3.0 | -8.7% | 0.2% | 16.8 | 42.3
COc1ccc(OC)c(NC(=O)NNC(=O)CCCOc2ccc(Cl)cc2C)c1 | ? | -55.3* | ? | . | 5.2 | 1.3
C=C(C)CNC(=S)N=Nc1c(O)[nH]c2ccc([N+](=O)[O-])cc12 | 4.11µM* | 12.0 | 4.61µM* | . | -1.9 | -6.8
CCOc1c(Cl)cc(/C=C/C(=O)N(CC)CC(=O)Nc2ccc(NC(C)=O)cc2)cc1OC | 7.6% | -21.5 | ? | -24.0% | -8.7 | -52.7*
